These results are taken from the supplement of paper PMC10849652.

Holding throughout (assay): log2 fold change, soluble protein after heating vs DMSO (PISA); higher = thermal stabilisation; K562 cells, 10 uM, 30 min; active = over 0.2 and 3.5 SD of the protein, either way, in both replicates (recomputed)
Compound in assay [1]: COC1=CC=C(C=C1)CN2C=CC3=C2C=C(C=C3)C(=O)NO
The essentials:
(§1)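 Values are thermal stability changes relative to control samples and are taken from duplicates. They are stated as log2 fold changes. Before quantification by TMTpro 16plex LC-MS/MS with equalised channel sums, K562 cells at 2×10^6 cells/mL were treated with 10 μM compound for 30 min, heated in aliquots for 3 min across 48°C-58°C, pooled, extracted in PBS with 0.5% NP-40 at 4°C, and centrifuged at 21,000xg for 90 min to give the soluble supernatant.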

Compound in a further assay: CO[C@H]1C[C@@H]2CC[C@@H](C)[C@@](O)(O2)C(=O)C(=O)N2CCCC[C@H]2C(=O)O[C@H]([C@H](C)C[C@@H]2CC[C@H](n3cnnn3)[C@H](OC)C2)CC(=O)[C@H](C)/C=C(\C)[C@@H](O)[C@@H](OC)C(=O)[C@H](C)C[C@H](C)/C=C/C=C/C=C/1C [zotarolimus]
The essentials: as §1

Compound in the next assay: COc1cc(C(=O)O)ccc1NC(=O)[C@@H]1N[C@@H](CC(C)(C)C)[C@](C#N)(c2ccc(Cl)cc2F)[C@H]1c1cccc(Cl)c1F [idasanutlin]
Summed up:
as §1

Compound in the next assay: COc1cc(Nc2ncc3c(n2)-c2ccc(Cl)cc2C(c2c(F)cccc2OC)=NC3)ccc1C(=O)O [alisertib]
The essentials: as §1

Compound in assay [2]: COc1cc2nc(-c3cc(F)ccc3O)nc(N[C@@H]3CNC[C@H]3C(C)(C)O)c2cc1OC
Summed up: as §1

Compound in a further assay: COc1cc2ncnc(Nc3ccc(F)c(Cl)c3)c2cc1OCCCN1CCOCC1 [gefitinib]
The essentials: as §1

Compound in assay [3]: COc1cccc2cc(-c3nc([C@H]4CC[C@H](C(=O)O)CC4)n4ncnc(N)c34)[nH]c12
The essentials:
as §1

Compound in another assay: CS(=O)(=O)CCNCc1ccc(-c2ccc3ncnc(Nc4ccc(OCc5cccc(F)c5)c(Cl)c4)c3c2)o1 [lapatinib]
Summed up:
as §1

Compound in another assay: CS(=O)(=O)N1CCN(Cc2cc3nc(-c4cccc5[nH]ncc45)nc(N4CCOCC4)c3s2)CC1 [pictilisib]
The essentials: as §1

Compound in a further assay: C[C@@H](Oc1cc(-c2cnn(C3CCNCC3)c2)cnc1N)c1c(Cl)ccc(F)c1Cl [crizotinib]
Summed up: as §1

Compound in assay [4]: C[C@H](C1=CC=C(C=C1)C(=O)NC2=C3C=CNC3=NC=C2)N
Summed up:
as §1

Compound in another assay: C[C@H](Nc1ncnc2nc[nH]c12)c1cc2cccc(Cl)c2c(=O)n1-c1ccccc1 [duvelisib]
Summed up:
as §1

Compound in another assay: Cc1cc(Nc2cc(CN3CCOCC3)c3nc(C)c(Cc4ccc(Cl)cc4F)n3n2)n[nH]1 [gandotinib]
Summed up:
as §1

Compound in another assay: Cc1cc(Nc2cc(N3CCN(C)CC3)nc(Sc3ccc(NC(=O)C4CC4)cc3)n2)n[nH]1 [tozasertib]
Summed up:
as §1

Compound in assay [5]: Cc1cc(SCc2sc(-c3ccc(C(F)(F)F)cc3)nc2C)ccc1OCC(=O)O
Summed up: as §1

Compound in a further assay: Cc1ccc(-n2nc(C(C)(C)C)cc2NC(=O)Nc2ccc(OCCN3CCOCC3)c3ccccc23)cc1 [doramapimod]
The essentials: as §1

Compound in a further assay: Cc1ccc(C(=O)N(CCCN)[C@@H](c2nc3cc(Cl)ccc3c(=O)n2Cc2ccccc2)C(C)C)cc1 [ispinesib]
The essentials: as §1

Compound in assay [6]: C[C@@H]1COCCN1C2=NC(=NC(=C2)C3(CC3)S(=O)(=O)C)C4=C5C=CNC5=CC=C4
Summed up:
as §1

Compound in a further assay: CON(C)C(=O)N1N=C(c2cc(F)ccc2F)S[C@@]1(CCCN)c1ccccc1 [filanesib]
Summed up: as §1

Compound in assay [7]: CS(=O)(=O)c1ccc(-c2cnc(N)c(C(=O)Nc3ccccc3)n2)cc1
The essentials:
as §1

Of roughly 7,900 targets only a part is listed; those with a hit were picked by preference. About 0.6% of all pairs of compound and target were hits. Values without a mark were called inactive.

Chain of UniProt Q5VVJ2 (Q5VVJ2 whole entry, looked up): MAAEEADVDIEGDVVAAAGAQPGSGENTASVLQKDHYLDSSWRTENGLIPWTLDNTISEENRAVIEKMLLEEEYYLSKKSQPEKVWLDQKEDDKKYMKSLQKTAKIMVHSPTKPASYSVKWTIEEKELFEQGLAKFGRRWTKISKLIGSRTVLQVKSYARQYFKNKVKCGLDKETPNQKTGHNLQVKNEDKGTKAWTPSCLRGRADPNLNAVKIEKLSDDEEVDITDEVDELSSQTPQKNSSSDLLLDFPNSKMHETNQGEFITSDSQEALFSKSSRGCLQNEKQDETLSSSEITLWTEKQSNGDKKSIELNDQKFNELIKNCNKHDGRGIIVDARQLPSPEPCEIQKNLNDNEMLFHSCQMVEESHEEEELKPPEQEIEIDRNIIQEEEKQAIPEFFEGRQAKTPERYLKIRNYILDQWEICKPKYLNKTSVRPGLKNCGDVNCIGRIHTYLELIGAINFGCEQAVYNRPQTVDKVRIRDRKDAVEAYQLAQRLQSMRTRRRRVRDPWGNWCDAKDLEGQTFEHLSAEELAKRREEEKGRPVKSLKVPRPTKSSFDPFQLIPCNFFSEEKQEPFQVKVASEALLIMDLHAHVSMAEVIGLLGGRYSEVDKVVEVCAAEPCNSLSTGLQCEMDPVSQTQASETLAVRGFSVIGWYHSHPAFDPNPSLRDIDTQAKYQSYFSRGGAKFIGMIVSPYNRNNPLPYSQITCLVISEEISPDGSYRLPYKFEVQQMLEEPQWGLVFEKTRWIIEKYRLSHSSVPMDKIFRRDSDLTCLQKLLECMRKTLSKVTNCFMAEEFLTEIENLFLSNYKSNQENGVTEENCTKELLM
Chain of UniProt P40692 (P40692 whole entry, looked up): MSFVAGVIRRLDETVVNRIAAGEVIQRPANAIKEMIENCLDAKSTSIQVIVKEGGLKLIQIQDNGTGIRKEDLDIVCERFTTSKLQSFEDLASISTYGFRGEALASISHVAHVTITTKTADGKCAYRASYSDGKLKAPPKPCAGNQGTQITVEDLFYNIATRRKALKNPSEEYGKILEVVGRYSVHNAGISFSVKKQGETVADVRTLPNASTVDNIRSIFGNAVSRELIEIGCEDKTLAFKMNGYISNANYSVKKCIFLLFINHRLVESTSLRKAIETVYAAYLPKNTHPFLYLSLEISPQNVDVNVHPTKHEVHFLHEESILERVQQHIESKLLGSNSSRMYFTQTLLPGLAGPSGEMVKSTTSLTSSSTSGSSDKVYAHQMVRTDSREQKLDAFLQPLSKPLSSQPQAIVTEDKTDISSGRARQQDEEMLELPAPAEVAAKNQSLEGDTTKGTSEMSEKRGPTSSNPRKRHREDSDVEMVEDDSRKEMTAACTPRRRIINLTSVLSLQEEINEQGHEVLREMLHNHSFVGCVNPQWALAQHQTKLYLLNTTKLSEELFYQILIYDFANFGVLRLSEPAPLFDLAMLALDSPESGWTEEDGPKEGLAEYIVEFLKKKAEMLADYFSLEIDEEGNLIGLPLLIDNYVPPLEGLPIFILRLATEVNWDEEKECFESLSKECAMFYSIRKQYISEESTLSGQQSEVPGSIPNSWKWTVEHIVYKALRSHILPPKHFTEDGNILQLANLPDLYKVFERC
Chain of UniProt P03891 (P03891 whole entry, looked up): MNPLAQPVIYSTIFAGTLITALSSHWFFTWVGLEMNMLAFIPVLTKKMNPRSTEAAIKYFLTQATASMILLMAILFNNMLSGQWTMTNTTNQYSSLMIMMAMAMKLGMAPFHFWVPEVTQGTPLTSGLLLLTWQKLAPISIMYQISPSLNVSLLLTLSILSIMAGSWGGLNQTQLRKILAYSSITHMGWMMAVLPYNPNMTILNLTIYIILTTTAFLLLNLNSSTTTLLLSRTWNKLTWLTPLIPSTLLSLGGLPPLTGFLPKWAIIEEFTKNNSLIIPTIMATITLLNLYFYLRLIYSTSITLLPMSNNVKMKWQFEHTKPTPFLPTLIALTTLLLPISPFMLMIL
Chain of UniProt Q6P1R3 (Q6P1R3 whole entry, looked up): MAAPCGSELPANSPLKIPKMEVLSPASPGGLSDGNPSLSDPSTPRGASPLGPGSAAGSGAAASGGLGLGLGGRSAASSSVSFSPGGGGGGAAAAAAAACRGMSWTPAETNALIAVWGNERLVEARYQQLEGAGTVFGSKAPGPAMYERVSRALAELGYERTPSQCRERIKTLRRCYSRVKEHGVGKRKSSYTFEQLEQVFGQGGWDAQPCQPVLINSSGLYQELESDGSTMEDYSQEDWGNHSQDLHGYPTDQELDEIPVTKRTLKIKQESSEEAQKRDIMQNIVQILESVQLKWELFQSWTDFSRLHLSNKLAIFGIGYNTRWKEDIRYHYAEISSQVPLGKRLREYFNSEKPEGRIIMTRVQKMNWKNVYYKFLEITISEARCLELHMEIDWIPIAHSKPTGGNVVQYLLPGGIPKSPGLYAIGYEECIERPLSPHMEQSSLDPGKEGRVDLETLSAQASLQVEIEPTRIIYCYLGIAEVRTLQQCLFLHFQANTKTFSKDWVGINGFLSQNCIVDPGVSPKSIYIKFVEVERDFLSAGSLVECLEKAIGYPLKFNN
Chain of UniProt B2RBV5 (B2RBV5 whole entry, looked up): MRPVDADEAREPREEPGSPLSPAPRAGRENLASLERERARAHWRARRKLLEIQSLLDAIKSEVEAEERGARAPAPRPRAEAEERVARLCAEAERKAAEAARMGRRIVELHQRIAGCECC
Chain of UniProt Q9Y6X9 (Q9Y6X9 whole entry, looked up): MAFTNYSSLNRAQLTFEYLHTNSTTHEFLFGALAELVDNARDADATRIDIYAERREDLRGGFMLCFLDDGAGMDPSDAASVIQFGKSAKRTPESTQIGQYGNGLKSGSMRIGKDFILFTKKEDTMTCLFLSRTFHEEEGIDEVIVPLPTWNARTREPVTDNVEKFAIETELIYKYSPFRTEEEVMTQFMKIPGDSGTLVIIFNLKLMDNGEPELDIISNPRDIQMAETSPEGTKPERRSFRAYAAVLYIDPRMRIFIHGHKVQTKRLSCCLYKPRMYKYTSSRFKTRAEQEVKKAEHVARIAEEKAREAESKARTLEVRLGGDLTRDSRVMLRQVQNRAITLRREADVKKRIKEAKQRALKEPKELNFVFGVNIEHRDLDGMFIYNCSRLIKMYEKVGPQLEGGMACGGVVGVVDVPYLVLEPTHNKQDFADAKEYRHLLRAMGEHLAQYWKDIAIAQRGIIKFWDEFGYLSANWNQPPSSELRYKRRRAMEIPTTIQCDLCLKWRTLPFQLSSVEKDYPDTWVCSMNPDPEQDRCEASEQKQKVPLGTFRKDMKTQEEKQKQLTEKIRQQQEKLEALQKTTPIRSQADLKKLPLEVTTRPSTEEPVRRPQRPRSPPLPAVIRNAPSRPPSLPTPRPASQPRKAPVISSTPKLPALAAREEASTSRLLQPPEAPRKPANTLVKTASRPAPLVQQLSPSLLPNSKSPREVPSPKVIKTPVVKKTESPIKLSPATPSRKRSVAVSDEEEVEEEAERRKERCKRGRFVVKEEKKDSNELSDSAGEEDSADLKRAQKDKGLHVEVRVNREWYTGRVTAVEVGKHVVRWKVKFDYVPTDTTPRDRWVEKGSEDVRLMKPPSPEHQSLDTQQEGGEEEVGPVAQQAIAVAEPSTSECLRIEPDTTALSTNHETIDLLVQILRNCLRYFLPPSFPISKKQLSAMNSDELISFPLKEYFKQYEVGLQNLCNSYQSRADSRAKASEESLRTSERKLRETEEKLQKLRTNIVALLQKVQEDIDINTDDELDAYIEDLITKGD
Chain of UniProt Q86TA1 (Q86TA1 whole entry, looked up): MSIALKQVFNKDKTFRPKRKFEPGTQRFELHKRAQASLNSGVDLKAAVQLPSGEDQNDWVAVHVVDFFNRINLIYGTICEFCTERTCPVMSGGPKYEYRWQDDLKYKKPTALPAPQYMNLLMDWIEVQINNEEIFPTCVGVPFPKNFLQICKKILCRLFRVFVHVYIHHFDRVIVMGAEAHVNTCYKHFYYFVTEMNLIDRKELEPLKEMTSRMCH
Chain of UniProt Q86VX9 (Q86VX9 whole entry, looked up): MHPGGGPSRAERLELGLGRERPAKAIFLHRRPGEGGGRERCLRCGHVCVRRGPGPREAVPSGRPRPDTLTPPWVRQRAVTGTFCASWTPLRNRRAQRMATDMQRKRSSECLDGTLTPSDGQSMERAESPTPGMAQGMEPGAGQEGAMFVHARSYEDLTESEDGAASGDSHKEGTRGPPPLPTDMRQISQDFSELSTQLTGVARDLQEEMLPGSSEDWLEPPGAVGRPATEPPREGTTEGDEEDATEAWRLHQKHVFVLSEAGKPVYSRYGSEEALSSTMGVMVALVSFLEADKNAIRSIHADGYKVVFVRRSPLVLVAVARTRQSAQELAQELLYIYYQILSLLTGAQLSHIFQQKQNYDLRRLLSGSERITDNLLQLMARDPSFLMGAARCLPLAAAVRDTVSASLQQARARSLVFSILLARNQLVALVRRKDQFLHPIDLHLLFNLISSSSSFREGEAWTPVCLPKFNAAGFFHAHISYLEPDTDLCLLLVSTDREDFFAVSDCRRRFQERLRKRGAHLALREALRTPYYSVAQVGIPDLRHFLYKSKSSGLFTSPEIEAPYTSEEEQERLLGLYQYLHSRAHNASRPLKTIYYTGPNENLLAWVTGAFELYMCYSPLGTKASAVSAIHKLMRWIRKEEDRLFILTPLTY
Chain of UniProt Q6N063 (Q6N063 whole entry, looked up): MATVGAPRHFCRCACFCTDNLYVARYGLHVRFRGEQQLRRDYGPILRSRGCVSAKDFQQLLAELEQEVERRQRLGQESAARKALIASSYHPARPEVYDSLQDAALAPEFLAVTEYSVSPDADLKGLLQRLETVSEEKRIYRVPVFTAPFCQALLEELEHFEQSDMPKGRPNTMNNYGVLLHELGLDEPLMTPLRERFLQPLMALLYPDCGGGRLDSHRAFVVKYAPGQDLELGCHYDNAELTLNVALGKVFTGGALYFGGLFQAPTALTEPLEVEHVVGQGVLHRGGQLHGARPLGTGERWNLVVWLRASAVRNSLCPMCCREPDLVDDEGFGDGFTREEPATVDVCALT

Turning to MT-ND2 (UniProt P03891), the log2 fold change was -0.029 in [1]; 0.065 with zotarolimus; -0.143 with idasanutlin; 0.04 with alisertib; -0.131 in [2]; 0.106 in the assay with gefitinib. Further, the log2 fold change in [3] is 0.074; in the assay with lapatinib it was -0.008; in the assay with pictilisib it was 0.139; with crizotinib, 0.096; in assay [4], -0.028; in the assay with duvelisib, 0.177. The log2 fold change with gandotinib is -0.064; with tozasertib it was 0.07; in assay [5], 0.101; with doramapimod it was -0.141; with ispinesib, 0.336.

With MOB3B (UniProt Q86TA1), the log2 fold change in [1] was 0.355; with zotarolimus it was -0.087; with idasanutlin it was -0.24; with alisertib, -0.001; in assay [2], 0.04; with gefitinib it was 0.384. Besides, the log2 fold change in [3] was -0.011; in the assay with lapatinib it was -0.033; with pictilisib, 0.067; in the assay with crizotinib, -0.078; in [4] it was 0.098; with gandotinib, 0.039. Moreover, the log2 fold change with tozasertib is -0.025; in the assay with doramapimod, 0.

NA (UniProt J3KR12): the log2 fold change is 0.123 in assay [1]; -0.116 with alisertib; -0.134 with gefitinib; 0.077 in assay [3]; 0.251 with crizotinib; 0.061 in [6]. For the same target, the log2 fold change in the assay with doramapimod is -0.017; in the assay with ispinesib it was 0.006.

For NA (UniProt B2RBV5), the log2 fold change with filanesib is 0.081; in the assay with alisertib, -0.043; in [2] it was 0.001; in the assay with gefitinib it was -0.33; in assay [3], 0.028; with lapatinib it was -0.243. Also, the log2 fold change is 0.061 with pictilisib, -0.027 in [7], 0.064 in [6] and 0 in the assay with gandotinib.

MYSM1 (UniProt Q5VVJ2): the log2 fold change in assay [1] was -0.063; with filanesib, -0.007; in assay [7] it was 0.067; with crizotinib it was -0.091; with doramapimod, -0.045; with ispinesib, 0.128.

With NKTR (UniProt P30414), the log2 fold change was 0.064 with alisertib, 0.295 in [2], 0.109 in assay [3] and -0.173 in the assay with lapatinib.

NOLC1 isoform 3 (UniProt Q14978): the figures for the log2 fold change (with zotarolimus; in assay [4]) were -0.013 and -0.305, respectively.

Regarding NDUFA7 (UniProt M0R0N0), the log2 fold change was -0.042 in the assay with filanesib and 0.095 in assay [7].

Regarding MORC2 (UniProt Q9Y6X9), the log2 fold change is 0.195 in [1]; -0.018 in the assay with idasanutlin; -0.012 with alisertib; 0.134 in [2]; -0.013 in [3]; -0.118 with lapatinib. In addition, the log2 fold change with crizotinib is 0.027; in assay [6], 0.065; with doramapimod, -0.042.

In the case of OAF (UniProt Q86UD1), the log2 fold change with filanesib is -0.017; in the assay with alisertib, -0.239; in assay [3], 0.539 (active); in assay [7], -0.112; with ispinesib, 0.014.

Take NA, A0A494C071: the log2 fold change in [1] was -0.265; with zotarolimus, -0.011; with idasanutlin, -0.392; with alisertib it was 0.016; in the assay with gefitinib, 0.367; in assay [3], 0.143. The log2 fold change is 0.277 in the assay with pictilisib; -0.887 (active) with crizotinib; 0.137 in assay [6]; 0.043 in assay [4]; 0.007 with duvelisib; -0.352 with gandotinib. Also, the log2 fold change was -0.152 with tozasertib, -0.102 in assay [5] and 0.104 with doramapimod.

On to MON1A (UniProt Q86VX9), for which the log2 fold change in assay [1] is -0.118; with filanesib, -0.023; with alisertib, 0.291; in assay [2], -0.042; with gefitinib, 0.427; in [3] it was 0.049. In addition, the log2 fold change with lapatinib is -0.003; in the assay with pictilisib it was -0.011; in assay [7], 0.049; in the assay with crizotinib, -0.559 (active); in assay [6] it was 0.057; in the assay with duvelisib it was -0.012. In addition, the log2 fold change in the assay with gandotinib is 0.116; with tozasertib, -0.111; in assay [5] it was 0.011; in the assay with doramapimod, 0.045; in the assay with ispinesib, -0.153.

As to MLH1 (UniProt P40692), the log2 fold change in the assay with zotarolimus is 0.024; in the assay with idasanutlin it was 0.03; in the assay with alisertib it was -0.171; in [2], -0.135; in assay [3] it was -0.1; in the assay with lapatinib, 0.091. Also, the log2 fold change was 0.083 with pictilisib; 0.042 in assay [6]; -0.127 in assay [4]; 0 in the assay with duvelisib; -0.068 in the assay with gandotinib; -0.124 in the assay with tozasertib. Moreover, the log2 fold change in assay [5] is 0.094.

Regarding OGFOD2 (UniProt Q6N063), the log2 fold change in assay [1] was -0.275; in the assay with zotarolimus, 0.034; with idasanutlin it was 0.073; with alisertib, 0.007; in the assay with gefitinib, 0.071; in [3], -0.033. Also, the log2 fold change in the assay with pictilisib was -0.144; with crizotinib, 0.04; in assay [6] it was 0.042; in [4], -0.058; in the assay with duvelisib, 0.035; with gandotinib it was 0.278. In addition, the log2 fold change was 0.003 with tozasertib, 0.034 in assay [5], 0.042 with doramapimod and -0.032 with ispinesib.

As for NIPSNAP2 (UniProt C9J7B1), the log2 fold change was 0.05 with filanesib; -0.38 with idasanutlin; -0.041 in the assay with alisertib; -0.047 in assay [3]; 0 in [7].

Take MSANTD2 (UniProt Q6P1R3): the log2 fold change with filanesib was -0.107; in [7] it was 0.295; in assay [6], 0.089; in the assay with duvelisib, 0.019; in the assay with tozasertib it was 0.064; in [5] it was 0.039.
